{"source": "PubChem BioAssay (NCATS)", "note": "Inconclusive results are not listed. Where a call stands in place of a potency, no number is given. Activity calls are given as the source filed them. Calls come from the whole dose curve; as a rule, active = well fitted cell-killing curve with a large enough effect; inconclusive = small, poorly fitted or top-dose-only effect; inactive = flat fitted curve, though single readings scatter. Potency is the fitted concentration of half-maximal effect.", "data": [{"assay": "qHTS of pediatric cancer cell lines to identify multiple opportunities for drug repurposing: Primary screen for TC32 cells (AID 1347089); note: nearly all actives have a fitted effect of over 60% in size", "settings": "TC32 Ewing sarcoma viability, CellTiter-Glo luminescence, 48 h; series mostly up to 45.8 µM", "from_the_text": "Drug repurposing or repositioning has been offered as a strategy for drug development in oncology programs. This approach has special potential for childhood cancers and other rare or orphan diseases, where the expected return on new drug development has been a disincentive to pharmaceuticals.\nIn this project we exploit the poly-pharmacology of drugs to discover new indications via phenotypic screening of a panel of 19 well-characterized cell lines derived from solid tumors seen in children and adolescents. The goal is to identify approved drugs with previously unrecognized anticancer properties that has the potential to reveal new mechanisms and biological processes involved in carcinogenesis or drug resistance. We employed a titration-based paradigm (quantitative high-throughput screening or qHTS), where all compounds were tested at multiple concentrations for their effect on cell viability. Concentration-response curves (CRCs) were derived directly from the primary screen, and both potency and efficacy values were used to identify compounds with robust bioactivity profiles. We screened the NIH Chemical Genomics Center (NCGC) Pharmaceutical Collection (NPC) and Mechanism Interrogation Plate (MIPE) small molecule collections of approved and investigational compounds against these cell lines; and measured metabolically active cells after 48 hours of compound treatment as a proxy for cell viability.\nAssay Submitter: Nathalia J. Martinez, National Center for Advancing Translational Sciences, National Institutes of Health, Rockville, MD, USA; email: natalia.martinez@nih.gov\n[1] Shen, M et al. Quantitative high-throughput phenotypic screening of pediatric cancer cell lines identifies multiple opportunities for drug repurposing. Oncotarget 2017 Dec 19;9(4):4758-4772. PMID 29435139.\nThe cells were obtained from University of North Carolina (UNC), Pediatric Preclinical Testing Program (PPT), and Coriell Institute (CI).\nqHTS cell viability assay:\nCells were assayed in growth media at a density of 500-1,000 cells/well. Five microliters of cells were dispensed into 1,536-well, white, solid-bottom, TC-treated plates (Greiner Bio One) using a multidrop dispenser and incubated at 37 degrees C, 5% CO2, under a humidified atmosphere for 5 hours. Twenty-three nanoliters of compounds and controls (neutral control DMSO or positive control bortezomib at final concentration of 2.3 uM) were subsequently transferred by Kalypsys pintool. For primary screens, the MIPE collection was tested at 11-point dilutions (final concentrations range from 0.78 nM to 46 µM) and the NPC collection at 8-point dilutions (final concentrations range from 0.59 nM to 46 µM). Compounds tested in follow-up screens were assayed at 11-point dilutions. Cells were incubated for 48 hours, followed by addition of 3 uL of CellTiter-Glo (Promega). After a 15min incubation at room temperature, samples were analyzed for luminescence intensity using a ViewLux High-throughput CCD imager equipped with clear filters.", "values": [{"smiles": "CC1=C(C(=O)O)N2C(=O)[C@@H](N)[C@H]2SC1", "Potency": "inactive"}, {"smiles": "CC(=O)O[C@@]12CO[C@H]1C[C@H](O)[C@@]1(C)C(=O)[C@H](O)C3=C(C)[C@@H](O)C[C@@](O)([C@@H](OC(=O)c4ccccc4)[C@@H]21)C3(C)C", "Potency": "9300 nM (active)"}, {"smiles": "CCCCCCCCCC(CC)c1ccc(S(=O)(=O)O)cc1", "note": "(stereo not given)", "Potency": "inactive"}, {"smiles": "CCC(=O)OC1CCC2C3CCC4=CC(=O)CC[C@@]4(C)C3CC[C@]12C", "note": "(stereo not given in full)", "Potency": "inactive"}, {"smiles": "CCOC(=O)c1c(C(C#N)=CN)c2ccc(Cl)c(Cl)c2n1C", "Potency": "inactive"}, {"smiles": "O=C(NCC1CCOCC1)c1cnc(Nc2ccc(Cl)cc2Cl)nc1C(F)(F)F", "Potency": "inactive"}, {"smiles": "C1CCC(NC2CCCCC2)CC1", "Potency": "inactive"}, {"smiles": "NC1CC1c1ccccc1", "note": "(stereo not given)", "Potency": "inactive"}, {"smiles": "O=[N+]([O-])c1c2ccccc2cc2ccccc12", "Potency": "inactive"}, {"smiles": "CC[C@@H](C(N)=O)N1CCCC1=O", "Potency": "inactive"}, {"smiles": "Cc1c(C(=O)c2cccc3ccccc23)c2cccc3c2n1[C@H](CN1CCOCC1)CO3", "Potency": "inactive"}, {"smiles": "Nc1ccc([N+](=O)[O-])cc1", "Potency": "inactive"}, {"smiles": "CC=C(C)C(=O)N[C@@H](c1ccccc1)[C@@H](O)C(=O)O[C@H]1C[C@@]2(O)[C@@H](OC(=O)c3ccccc3)[C@@H]3[C@]4(OC(C)=O)CO[C@@H]4C[C@H](O)[C@@]3(C)C(=O)[C@H](OC(C)=O)C(=C1C)C2(C)C", "Potency": "1.3 nM (active)"}, {"smiles": "CC(C)(O)C=CC(=O)[C@](C)(O)[C@H]1[C@H](O)C[C@]2(C)[C@@H]3CC=C4[C@@H](C=C(O)C(=O)C4(C)C)[C@]3(C)C(=O)C[C@@]12C", "Potency": "1310 nM (active)"}, {"smiles": "C[C@]12CC[C@H](O)CC1=CC[C@H]1[C@H]3CCC(=O)[C@@]3(C)CC[C@@H]12", "Potency": "inactive"}, {"smiles": "Nc1ccc(Cl)cc1N", "Potency": "inactive"}, {"smiles": "O=C(O)COc1nc(Cl)c(Cl)cc1Cl", "Potency": "inactive"}, {"smiles": "O=[N+]([O-])c1cc([N+](=O)[O-])c2ccccc2c1", "Potency": "inactive"}, {"smiles": "C=CC(=O)NCNC(=O)C=C", "Potency": "inactive"}, {"smiles": "c1cc2c(cc1[C@H]1OC[C@H]3[C@H]1CO[C@H]3c1ccc3c(c1)OCO3)OCO2", "Potency": "inactive"}, {"smiles": "C[C@@H]1CC[C@@]2(OC1)O[C@H]1C[C@H]3[C@@H]4CC=C5C[C@@H](O[C@@H]6O[C@H](CO)[C@@H](O[C@@H]7O[C@@H](C)[C@H](O)[C@@H](O)[C@@H]7O)[C@H](O)[C@@H]6O[C@@H]6O[C@@H](C)[C@H](O)[C@@H](O)[C@@H]6O)CC[C@]5(C)[C@@H]4CC[C@]3(C)[C@@H]1[C@H]2C", "Potency": "13100 nM (active)"}, {"smiles": "c1ccc(CCCN2CCN(CCOC(c3ccccc3)c3ccccc3)CC2)cc1", "Potency": "inactive"}, {"smiles": "O=C(N[C@H]1CN2CCC1CC2)c1ccc(Cl)cc1", "Potency": "inactive"}, {"smiles": "O=C(Oc1ccc([N+](=O)[O-])cc1)N1CCN(Cc2cccc(Oc3ccccc3)c2)CC1", "Potency": "inactive"}, {"smiles": "Nc1ccc(Sc2ccc(N)cc2)cc1", "Potency": "inactive"}, {"smiles": "CSCC[C@@H](NC(=O)[C@@H](Cc1ccccc1)NC(=O)CNC(=O)CNC(=O)[C@@H](N)Cc1ccc(O)cc1)C(=O)O", "Potency": "inactive"}, {"smiles": "CN[C@@H]1Cc2cccc3[nH]c(=O)n(c23)C1", "Potency": "inactive"}, {"smiles": "O=S(=O)(c1ccc(Cl)cc1)c1ccc(Cl)cc1", "Potency": "inactive"}, {"smiles": "CCOC(=O)Nc1ccc(NCc2ccc(F)cc2)cc1N", "Potency": "inactive"}, {"smiles": "COc1ccc(CC2NCCc3cc(OC)c(OC)cc32)cc1OC", "note": "(stereo not given)", "Potency": "inactive"}, {"smiles": "CC(=CCCC1=CCC(C2=CC(=O)OC2O)OC1O)CCC1=C(C)CCCC1(C)C", "note": "(stereo not given)", "Potency": "inactive"}, {"smiles": "COc1ccc(C(c2ccc(OC)cc2)C(Cl)(Cl)Cl)cc1", "Potency": "inactive"}, {"smiles": "Cc1ccccc1-n1c(Cn2ncc3c(N)ncnc32)nc2cccc(C)c2c1=O", "Potency": "7390 nM (active)"}, {"smiles": "C[C@@H]1O[C@@H](O[C@@H]2C=C3CC[C@@H]4[C@@H](CC[C@]5(C)[C@H](c6ccc(=O)oc6)CC[C@@]45O)[C@@]3(C)CC2)[C@H](O)[C@H](O)[C@H]1O", "Potency": "41.5 nM (active)"}, {"smiles": "O=c1[nH]c2ccc(Cl)cc2c(N[C@@H]2CN3CCC2CC3)c1-c1nc2ccccc2[nH]1", "Potency": "930 nM (active)"}, {"smiles": "O=S(=O)(O)C(F)(F)C(F)(F)C(F)(F)C(F)(F)C(F)(F)C(F)(F)C(F)(F)C(F)(F)F", "Potency": "inactive"}, {"smiles": "C[C@]12CC[C@H]3[C@@H](CCC4=CC(=O)CC[C@@]43C)[C@H]1CC[C@H]2O", "Potency": "inactive"}, {"smiles": "CC(=O)OCC1=C(C(=O)O)N2C(=O)[C@@H](N)[C@@H]2SC1", "Potency": "inactive"}, {"smiles": "COCCOCCO", "Potency": "inactive"}, {"smiles": "O=C(N[C@@H](COc1ccc2[nH]c(=O)[nH]c2c1)c1ccccc1)c1cccn(Cc2ccc(F)c(F)c2)c1=O", "Potency": "inactive"}]}]}
